Assay outcomes (PubChem BioAssay)
The full list was thinned out, with hits kept by preference.
Pf Dd2 growth = qHTS Primary assay for Inhibitors of Plasmodium falciparum Dd2 growth in vitro; P. falciparum Dd2 growth, SYBR Green, 72 h; Potency, µM (titrated, usually from 28.9 µM), inactives show at the highest dose activity, negative = inhibition, hits mostly inhibitors; 120,000 tested, 4.3% active; AID 1347417, 2020; active = well fitted inhibition curve with a large enough effect;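 note: plate controls were DMSO vehicle for no effect and reference drug for full effect; nearly all actives have a fitted effect of over 65% in size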
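Infected erythrocytes (Dd2, 0.3% parasitemia, 2.5% hematocrit final) are added to compound in RPMI-1640/Albumax II medium, grown 72 h at 37C in low oxygen, then lysed with saponin/Triton-X containing SYBR Green and read by fluorescence.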
Starred values were filed as active, the others as inactive; i = inactive; [ ] = another dose, or the depositor's remark. Potency is the fitted concentration of half-maximal effect.

SMILES	Pf Dd2 growth
CCNC(=O)N[C@H]1[C@H](O)[C@H](O)C[C@@H]1c1cccc(C)c1	i
c1ccc(-c2nc(NCc3cc4n(n3)CCCNC4)c3ccccc3n2)cc1	7.94µM*
Cn1nc(-c2ccccc2)cc1[C@H]1CN2CC[C@H]1C[C@@H]2CNS(=O)(=O)c1cccs1	-12.9%[44.1 µM]
CCOc1ccc(CNC(=O)c2ccc3c(c2)N(CC)CCS3)cc1	36.2%
COc1ccc(OC)c(CNC(=O)c2ccc3c(c2)N(C)C2CCCCN2C3=O)c1 (stereo not given)	i
COc1ccc(-c2noc(N3CCC(C(=O)N(C)c4cc(Cl)ccc4OC)CC3)n2)cc1	10µM*
Cc1cccc(CC(=O)N2CCc3c(nc4cc[nH]n4c3=O)C2)c1	-13.3%
Cc1cc(=O)oc2c3c(ccc12)OCN(Cc1ccc(Cl)cc1)C3	5.62µM*
CCOc1ccc(-c2cc3c(=O)n(CC(O)c4ccc(C(C)C)cc4)ccn3n2)cc1 (stereo not given)	i
COC(=O)[C@@H](Cc1cccnc1)NC(=O)[C@H]1CN(S(=O)(=O)c2ccccc2)CCN1C(=O)c1cccs1	-6.9%
COC(=O)[C@@H]1C[C@H](NC(=O)c2ccc(Oc3ccccc3)cc2)CN1C	0.1%
N#Cc1ccc(S(=O)(=O)N2CCCCCCNC(=O)CC2)cc1	-17.9%
COc1ccc(-c2nc3ccccc3n2Cc2ccc(Cl)cc2)cc1	-9.9%
Cc1cc(C)n(Cc2cc(C(=O)NC[C@H]3C[C@H]4C=C[C@H]3C43CC3)n[nH]2)n1	-23.8%
CN(C)C[C@@H]1CN(Cc2ccccc2)C[C@H]1NC(=O)NCc1ccco1	-27.4%
CCn1nccc1C(=O)N1CCC2(CC1)c1[nH]c3ccccc3c1CCN2C	i
COc1cccc(N2C(=O)[C@@H]3C[C@@H](NC(=O)CSC)CCN3C2=O)c1	27.8%[44.1 µM]
CCCc1ccc(S(=O)(=O)N2CCC(n3cnnc3C)CC2)cc1	-28.5%
CCC(C(=O)NCc1ccc(OC)c(OC)c1)n1nc(C)c2c(C)n(-c3ccc(C)cc3)nc2c1=O (stereo not given)	2.82µM*
COc1ccccc1CCNC(=O)C1CC(=O)N(c2n[nH]c3cccc(F)c23)C1 (stereo not given)	-23.5%
COc1ccc(NC(=O)CSc2nc(-c3ccccc3)c3ccccc3n2)cc1	26.6%
COc1ccc(Br)cc1CNC(=O)c1cc2c(=O)n(C)c3ccccc3c2s1	25.1%
COc1cc2c(cc1OCc1ccccc1)N(C(=O)c1ccc3[nH]ccc3c1)CC21CCN(C)CC1	-16.6%
O=C(c1ccc(C(F)(F)F)cc1)N1CCC2(CC1)C(=O)Nc1ccccc12	-3.1%
C=CCCC(CN1CCOCC1)Oc1ccc(Cn2ccnc2)cn1 (stereo not given)	-14.9%
SMILES	Pf Dd2 growth
COc1cccc(-c2cn3c(n2)N(C(=O)C2CCC2)CCC3)c1	-59.1%
CN(C)CCNC(=O)C1CCN(Cc2cc3ccccc3n2Cc2ccccc2)CC1	6.31µM*
COc1ccc(-c2cc([C@H]3CN4CC[C@H]3C[C@@H]4CNC(=O)Nc3ccccc3)n(C)n2)cc1OC	5.62µM*
COc1cccc(N2C(=O)NC(=NC3CCCCC3)C23CCCN([S+](=O)([O-])c2cccc(C(F)(F)F)c2)C3)c1 (stereo not given)	12.6µM*
O=C(NC1CCCc2c1[nH]c1ccc(F)cc21)c1ccc(Br)o1 (stereo not given)	-14.7%
CCCN(C)c1nccnc1OC1CCN(C(=O)C(C)C)C1 (stereo not given)	-23.6%
COc1cc2c(cc1OCc1ccccc1)NC(=O)C21CCN(Cc2ccccc2)CC1	-3.8%[44.1 µM]
CC(C)C[C@@H](NC(=O)[C@@]1(O)C[C@@H](O)[C@H](O)[C@@H](NC(=O)c2ccc(F)c(Cl)c2)C1)C(N)=O	-13.9%
O=C(NCC1CCN(Cc2ccc(F)cc2)CC1)c1cc2ccc3cccnc3c2[nH]1	7.08µM*
COCC(=O)NC1CCC12CCN(Cc1ccc(F)c(F)c1)CC2 (stereo not given)	-9.2%
COc1ccc(/C=C\c2onc(C)c2S(=O)(=O)N2CCC(C(=O)Nc3cccc(C)c3C)CC2)cc1	2.82µM*
O=C(c1cc[nH]c(=O)c1)N1C[C@@H](COCC2CC2)[C@H](c2ccccn2)C1	9.1%
CC1=C(C(=O)Nc2ccccc2)C(c2ccccc2)n2nc(-c3ccco3)nc2N1 (stereo not given)	i
O=C(O)C[C@@H]1CCN(S(=O)(=O)c2ccc(Cl)cc2)C[C@@H]1CC1=NCCc2cc(F)ccc21	i
CC(C)NC(=O)C1CCN(C(=O)N2CC3CC(C2)[C@H]2CCCC(=O)N2C3)CC1 (stereo not given in full)	-3.8%
CCCc1ccc(S(=O)(=O)N2CCC(c3nnc(-c4cccc(C)c4)o3)CC2)cc1	11.2µM*
COc1cncc(Nc2cnc3ccc(-c4ccc(OC)c(OC)c4)nn23)c1	0.891µM*
Cn1nc(-c2ccc3ccccc3c2)cc1[C@H]1CN2CC[C@H]1C[C@@H]2COC(=O)Nc1ccccc1	-23.7%
C#CCNC(=O)c1nc(-c2ccsc2)c2cnccn12	-11.1%[44.1 µM]
COCCN1C(=O)CS(=O)(=O)C12CCN(C(=O)c1ccc(C)cc1)CC2	4.9%
CCCCn1nc(CCOC)nc1-c1ccc(C(=O)N2CCOCC2)cc1	-9.5%
COc1ccccc1C(=O)N1CCC2(CC1)c1nccn1-c1ccccc1CN2C	i[5.79 µM]
O=C(Nc1ccc([C@@H](O)[C@H]2COCC(=O)N2Cc2ccccc2)cc1)c1ccc(F)cc1	i
CN(Cc1noc2c1CCCC2)C(=O)Cn1cccc(C(F)(F)F)c1=O	2.9%
COc1ccc(C(C)NC(=O)c2ccc(-c3ccc(N4CCSCC4)nc3)cc2)cc1 (stereo not given)	i
SMILES	Pf Dd2 growth
Cc1ccc2[nH]c(=O)c3cc(C(=O)NCCCN4CCC(C)CC4)sc3c2c1	8.91µM*
Cc1noc(C)c1S(=O)(=O)N1CCC(C(=O)Nc2ccc(Br)cc2)CC1	-12.2%
COCCC(=O)N1CCC2(CC1)C(=O)Nc1cc(Oc3cccc(N(C)C)c3)c(OC)cc12	-5.3%
CCN1CC(NC(=O)c2cccc(S(=O)(=O)N(C)CCO)c2)CC1=O (stereo not given)	-14.0%
COc1cc(CN2CCc3nc(N4CCN(c5ncccn5)CC4)ncc3C2)cc(OC)c1OC	7.94µM*
Cc1ccc(S(=O)(=O)Cc2noc([C@@H]3C[C@@H](O)CN3CC3CCCCC3)n2)cc1	i
CCOC(=O)c1cnc2c(C)c(Cl)ccc2c1NCCc1ccccc1	-10.2%
O=C(N1CCC2(CCNCC2)CC1)C1(S(=O)(=O)c2ccccc2)CC1	-9.5%
Cc1sc2nc(CCN)nc(N(C)CCCCN3CCOCC3)c2c1C	i
O=C(O)c1cnc(-c2cc(NCc3ccccn3)nc3[nH]ccc23)c(Cl)c1	-3.3%
COCC1CN(C(C)=O)CC12CCN(C(=O)NCc1ccco1)CC2 (stereo not given)	29.5%
Cc1noc(C)c1[S+](=O)([O-])N1CCC2(CC1)CC(=O)Nc1ccccc1O2	-23.2%
O=C(Nc1cc(Cl)cc(Cl)c1)c1ccc(F)c(S(=O)(=O)N2CCc3ccccc32)c1	8.91µM*
COc1cc2c(cc1CCc1ccccc1)N([S+](=O)([O-])c1ccc3c(c1)CCO3)CC21CCN(C(C)=O)CC1	10µM*
CN1CCN(Cc2ccc(Nc3cnc4ccc(N5CCOCC5)nn34)cc2)CC1	-19.8%[44.1 µM]
CCC(CC)C(=O)Nc1ccc([C@H]2OCC(=O)N(C)[C@@H]2CO)cc1	0.4%[44.1 µM]
